# A selection: hits, their analogues and other compounds. The true share with any hit is near 2.5%.
# Mito fusion yeast = blocks mitochondrial division or promotes mitochondrial fusion | S. cerevisiae fusion-defective mutant growth rescue, CellTiterGlo 48 h | Potency, µM (top dose mostly 46.1 µM), actives largely listed as activators | actives 0.23% (n = 320,000) | AID 485298; note: nearly all actives have a fitted effect of over 45% in size
#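 S. cerevisiae fusion-defective temperature-sensitive mutants (e.g. fzo1-1, mgm1-5) grown 48 h at 37C in YPEG (ethanol/glycerol non-fermentable) medium with 23 nl compound per well; growth rescue read as CellTiterGlo luminescence.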
# pAkt inh = inhibitors of Akt phosphorylation. activity change, % for hits at 50 µM. actives 0.32% (n = 360,000). Neuro2A IGF-stimulated pAkt S473 HTRF, 20 min; hits give low values; in the data active = activity change below about -80%; inconclusive = mostly about -51% to -80%
#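 Neuro2A cells (4,500/well, DMEM with 0.5% FBS) were treated with compound at a single 50 µM final concentration, stimulated with 6 nM IGF for 20 min at 37 °C, and lysed. Phospho-Akt Ser473 was read by HTRF as 665/615 ratio ×10^4.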
# TDP43 rescue = TDP-43 toxicity inhibition in yeast | actives 1.8% (n = 410,000) | TDP-43 expressing yeast growth rescue, BacTiter-Glo, 24 h | AID 652104 | Potency, µM (highest dose often 46.1 µM), usual class: activators; note: nearly all actives have a fitted effect of over 50% in size
#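 Yeast cells expressing TDP-43 under galactose induction are exposed to compounds for 24 hr at 30 deg C. BacTiter-Glo luminescence measures growth, so protective compounds score as activators.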
# Apoferritin bind = binds horse apoferritin like a general anesthetic. P02791. apoferritin/1-aminoanthracene competitive binding, fluorescence. Potency, µM (doses to about 77.5 µM), most hits filed as inhibitors. actives 0.074% (n = 350,000). AID 485281; note: nearly all actives have a fitted effect of over 20% in size
# Target sequence (P02791 2-175 limits assumed): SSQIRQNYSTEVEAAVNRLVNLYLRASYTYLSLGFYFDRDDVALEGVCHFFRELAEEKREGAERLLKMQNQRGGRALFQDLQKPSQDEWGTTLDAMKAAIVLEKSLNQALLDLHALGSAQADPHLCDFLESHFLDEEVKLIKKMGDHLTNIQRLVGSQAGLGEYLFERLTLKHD
#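 Concentration-response curves derived by four-parameter Hill fitting of normalized fluorescence, where compounds displaced 1-AMA from 10 uM horse apoferritin following a brief 10 min room-temperature incubation; propofol titration acted as positive control.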
# CCT chaperon mod = cytosolic chaperonin activity modulation | AID 651819 | actives 0.3% (n = 360,000) | purified chaperonin ATPase assay, HTRF ADP detection, 30 min | activity change, % (concentration not given with the values), hits read low; in the data active = activity change below about -30%
#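 TRiC (40 or 20 nM final, by batch activity) in 30 mM Tris pH 7.4, 100 mM KCl, 5 mM MgCl2, 1 mM DTT was treated with compound at 76 uM single dose, then 10 uM ATP, 30 min at 37 °C. ADP was read by HTRF Transcreener.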
# aSyn yeast inh = alpha-synuclein toxicity inhibition in yeast; Yeast expressing alpha-synuclein, growth rescue, BacTiter-Glo, 24 h; Potency, µM (top dose mostly 46.1 µM), hits mostly activators; actives 0.14% (n = 370,000); AID 652106; note: nearly all actives have a fitted effect of over 65% in size
#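 Screening used galactose-induced yeast with toxic alpha-synuclein levels, exposed to compound for 24 hr at 30 deg C. Cell growth, read with BacTiter-Glo luminescence, gave the measured signal.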
# A number is an active result; n = inactive; u = inconclusive; x = no result given; [ ] = remark or other dose. Unless noted, calls come from the whole dose curve; as a rule, active = well fitted curve in the direction sought with a large enough effect; inconclusive = small, poorly fitted or top-dose-only effect, or another doubt; inactive = no such curve, though single readings can be large; an effect the other way counts as inactive or inconclusive.
SMILES,Mito fusion yeast,pAkt inh,TDP43 rescue,Apoferritin bind,CCT chaperon mod,aSyn yeast inh
COc1ccccc1-c1nnc(-c2ccc(C)cc2)o1,x,n,n,x,n,n
Cc1cc(C(=O)N2CCN(c3cccc(Cl)c3)CC2)c2c(C)nn(-c3ccccc3Cl)c2n1,x,x,20µM,n,x,x
Oc1ccc(Cl)cc1-c1cc(-c2cccc(Br)c2)n[nH]1,n,n,u,u,n,n
CCN(CC)S(=O)(=O)c1ccc(Cl)c(C(=O)Nc2nncs2)c1,n,-102.7%,n,n,n,n
Cc1ccc(Sc2ncccc2[N+](=O)[O-])cc1,n,n,u,n,n,n
Nc1nc(-c2ccco2)nn1C(=O)c1ccccc1,n,n,n,n,n,n
CSc1ccc(C2c3[nH]c4ccccc4c3CCN2C(=O)CCC2CCCC2)cc1 (stereo not drawn),x,x,n,n,x,x
COc1ccc(-n2ncc3c2CC(C)(C)CC3NC(=O)c2oc(C)cc2C)cc1 (stereo not drawn),n,n,n,n,n,n
O=[N+]([O-])c1ccccc1/C=C/c1ccnc2ccccc12,x,x,x,x,x,n
COc1ccc(C(=O)Nc2ccc3nc(SCC(=O)N(C)c4ccccc4)sc3c2)cc1,x,x,22µM,n,x,x
O=C(Nc1cccnc1)C1(F)C(F)(F)C(F)(F)C(F)(F)C(F)(F)C1(F)F,n,n,n,13µM,n,n
O=C(CCl)N1N=C(c2cccs2)CC1c1ccco1 (stereo not drawn),n,n,22µM,n,n,n
CC(C)[C@H](NC(=O)[C@@H](Cc1c[nH]c2ccccc12)NC(=O)[C@H](Cc1ccc(O)cc1)NC(=O)[C@@H](N)CC(=O)O)C(=O)N[C@H](Cc1c[nH]c2ccccc12)C(=O)N[C@H](Cc1c[nH]c2ccccc12)C(=O)N[C@@H](CCCCN)C(N)=O,x,x,x,n,x,x
O=C(C[n+]1csc2ccccc21)c1ccc(O)c(O)c1,x,x,x,x,x,n
CCOC(=O)n1c(=O)n(Cc2ccc(Cl)cc2Cl)c2ccccc21,n,n,22.4µM,n,n,n
CCC(C)Sc1c(C(C)C)cnc2c1c(=O)n(C)c(=O)n2C (stereo not drawn),x,x,n,u,x,x
CSc1ccc(C2Nc3ccccc3-c3cc(C)nn32)cc1 (stereo not drawn),n,n,18µM,n,n,n
COc1cccc(N2CC(NC(=O)COc3ccc4ccccc4c3)CC2=O)c1 (stereo not drawn),x,x,14.1µM,n,x,x
COc1cc(-c2coc3c(C(=O)NCc4ccc(OC)c(OC)c4)cccc23)ccc1O,x,n,14.1µM,x,n,u
COc1ccccc1C(=O)NNC(=O)C(=O)Nc1cccc(Cl)c1C,n,n,11µM,n,n,n
CC(=O)Nc1ccc(C2Nc3c(C)cc(C)cc3-c3cc(C)nn32)cc1 (stereo not drawn),x,x,n,n,x,x
O=C(COC(=O)c1ccccc1C(=O)c1ccccc1)Nc1ccc(SC(F)F)cc1,15.8µM,n,n,n,n,n
Cc1cccc(CS(=O)(=O)c2ncc(Cl)c(C(=O)NCc3ccccc3)n2)c1,n,n,7.9µM,u,n,n
O=C1CC(c2ccccc2)Oc2ccccc21 (stereo not drawn),x,x,14µM,u,n,n
Cc1ccc(C)c(C(=O)COC(=O)c2n[nH]c3ccccc23)c1,x,n,20µM,x,n,u
SMILES,Mito fusion yeast,pAkt inh,TDP43 rescue,Apoferritin bind,CCT chaperon mod,aSyn yeast inh
O=C(/C=C/c1ccccc1)NC(=S)NNC(=O)Cc1cccs1,n,n,11µM,n,n,20µM
CSc1ccc(C2Nc3cccc4cccc(c34)N2)cc1,n,n,n,n,n,n
COc1ccc(N=Nc2nc(-c3ccccc3)c(-c3ccccc3)[nH]2)cc1,u,n,u,n,n,n
Cc1sc(NC(=O)c2ccco2)c(C(Nc2ccccn2)c2ccccc2)c1C (stereo not drawn),u,n,n,n,n,n
O=C(O)c1ccc(N/N=C/c2ccc(OC(=O)c3ccccc3Cl)cc2)cc1,n,n,n,n,n,n
C(=C\c1ccnc2ccccc12)/c1cccnc1,x,x,x,x,x,n
CC(=O)Nn1cc2c(c1-c1ccccc1)c(=O)n(C)c(=O)n2C,n,n,n,n,n,n

# Screening data as filed in PubChem.
